Screening results from PubChem BioAssay.
A selection: hits, their analogues and other compounds. The true share with any hit is near 1.1%.
KCNH2 3.1 inh: KCNH2 3.1 (human) potassium channel inhibition. U2OS KCNH2 3.1, thallium flux FluxOr; active compounds read low. activity change, % (tested at about 1.8 µM). 340,000 tested, 0.95% active. AID 720553;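 active = maximum activity change below -70%; inconclusive = maximum activity change from -70% to -50%; inactive = maximum activity change above -50%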;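 note: thallium influx rate constant from kinetic fluorescence after stimulation buffer; % is set by controls: 0 for no effect and ±100 for the full control effect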
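Measured as rate of thallium-driven FluxOr signal in transduced U2OS cells carrying the 3.1 channel, read kinetically for 2 min upon stimulation; values are rate constants scaled to DMSO control wells.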
hERG WT inh: inhibitors of human wildtype KCNH2 potassium channel; Q12809; U2OS, BacMam KCNH2, thallium flux FluxOr; active compounds read low; activity change, % at 1.84 µM; 340,000 tested, 0.37% active;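 active = maximum activity change below -70%; inconclusive = maximum activity change between -70% and -50%; inactive = maximum activity change above -50%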; note: % is set by controls: 0 for no effect and ±100 for the full control effect
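U2OS cells were transduced with wild-type KCNH2 virus (2.03 x 10^8 / mL) for 4 h at room temperature, then cultured overnight at 37 C. Thallium flux was read with FluxOr dye. Rate constants were normalized to DMSO controls.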
Menin MLL FP FL: menin-MLL binding inhibition, fluorescein peptide | FP activity change, % at 61.4 µM | AID 1766 | Fluorescence polarization, fluorescein-MLL peptide displacement from menin | 290,000 tested, under 10 active; active = well fitted curve in the direction sought with a large enough effect in the polarisation, not every such curve was filed as active; inconclusive = small, poorly fitted or top-dose-only effect, or effect the other way, or a change in a side signal; inactive = no such curve, though single readings can be large or run the other way; the % refers to the polarisation; note: % of control where 0% means no effect
CXXC DNA block: blocks binding of human MLL CXXC domain to DNA | Q03164 | MLL-CXXC / FITC-HOXA9 DNA fluorescence polarization | Potency, µM (highest dose often 115 µM), for the others: at the top dose activity change, negative = inhibition, hits mostly inhibitors | 290,000 tested, 0.037% active | AID 2662; active = well fitted inhibition curve with a large enough effect in the polarisation, with a control signal flat, not every such curve was filed as active; inconclusive = small, poorly fitted or top-dose-only effect, or effect the other way, or a change in a side signal; inactive = no such curve, though single readings can be large or run the other way; the % refers to the polarisation; note: potency is the fitted concentration of half-maximal effect
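Steps: dispense CXXC domain solution (7 uM) → pin compounds or unlabeled HOX-A9 DNA control → 5 min ambient → add FLSN-HOX-A9 solution (50 nM) → spin → 30 min ambient → fluorescence polarization. Tris pH 7.5/NaCl/DTT/BSA buffer.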
Menin MLL FP TR: displaces Texas Red mutant MLL peptide from human menin | O00255 | Menin + Texas Red MLL mutant peptide, fluorescence polarization | Potency, µM (series often up to 61.6 µM), inactives show at the highest dose FP activity change, negative = inhibition, usual class: inhibitors | 270,000 tested, 0.23% active | AID 1768; active = well fitted inhibition curve with a large enough effect in the polarisation, with a control signal flat, not every such curve was filed as active; inconclusive = small, poorly fitted or top-dose-only effect, or effect the other way, or a change in a side signal; inactive = no such curve, though single readings can be large or run the other way; the % refers to the polarisation; note: potency is the fitted concentration of half-maximal effect; % of control where 0% means no effect
* = called active by the depositor; ? = inconclusive; nt = not tested or not shown; [ ] = remark or other dose.

SMILES	KCNH2 3.1 inh	hERG WT inh	Menin MLL FP FL	CXXC DNA block	Menin MLL FP TR
Cc1cc(C)c(C)c(S(=O)(=O)N2CCN(CC(=O)Nc3ccc([N+](=O)[O-])cc3)CC2)c1C	10	-1	-2	12%	21%
O=C(COc1ccc([N+](=O)[O-])cc1Cl)N1CCc2ccccc21	6	7	nt	nt	nt
Cc1ccc(C(=O)N/C(=C\c2ccccc2)C(=O)NCCCn2ccnc2)cc1	-105*	-125*	-1	-7%	0%
O=C(CN1C(=O)CCC1=O)Nc1nc(-c2ccccn2)cs1	-117*	4	-2	2%	8%
COc1ccc(/C=N/Nc2cc(C)nc3ccc(Br)cc23)cc1	?	-1	-22	-10%	16µM*
CCCCC(=Nc1ccc(N)cc1)C1=C(O)C(C(=O)OC)C(C)(C)CC1=O (stereo not drawn)	-3	-2	5	-3%	?
CCOC(=O)C1(CCc2ccccc2)CCN(Cc2ccc(OC)cc2)CC1	-111*	-136*	-4	-5%	?
O=C(c1ccc(OC2CCN(CCc3ccccc3)CC2)cc1)N1CCCCC1CCCO (stereo not drawn)	nt	14	-2	9%	-23%
COc1ccc(C)cc1NC(=O)CCN1CCCC1	3	0	1	-1%	-6%
Cc1ccccc1-n1nnnc1SCc1cc(=O)n2ccsc2n1	-7	8	1	-1%	1%
COC(=O)CCN1CCC2CC1c1cc(N3CCCCC3)ccc12 (stereo not drawn)	-1	-4	nt	nt	nt
COCCNC(=O)c1ccccc1NC(=O)CN(c1ccc2c(c1)OCO2)S(C)(=O)=O	2	-6	0	-3%	-22%
S=c1[nH]cnc2scc(-c3ccc(Br)cc3)c12	0	-84*	3	-1%	5%
CN(CC(=O)Nc1ccc(SC(F)F)cc1)C1CCCCC1	-94*	-37	0	13%	-2%
CCC(C)[C@H](N)c1cn([C@@H](Cc2cc3ccccc3[nH]2)C(=O)N2CCNCC2)nn1 (stereo partly drawn)	42	-252*	-1	-15%	3%
CCCCN1C(=O)C(CC(=O)NCc2cccc3ccccc23)CC(C(=O)N(C)C)=C1C (stereo not drawn)	-91*	7	nt	nt	nt
CC(C)C(c1nnnn1Cc1ccc(F)cc1)N1CCN(Cc2ccc3c(c2)OCO3)CC1 (stereo not drawn)	-71*	1	-8	4%	-25%
O=C(OCc1cn([C@@H]2C[C@H](c3ccc(Cl)cc3)N(C(=O)C3CCCCC3)C[C@H]2O)nn1)c1ccccc1	-21	13	nt	nt	nt
CC1CCN(S(=O)(=O)c2ccc3c(c2)c(=O)c(C(=O)N2CCOCC2)cn3C)CC1	-127*	-5	nt	-1%	nt
CCOc1ccc(NC(=S)NS(=O)(=O)c2cc(Br)ccc2OCC)cc1	-7	-1	nt	nt	nt
Cc1cc(C)n2nc(SCc3ccccc3F)nc2n1	5	3	1	3%	-21%
Cc1ccc2nc(NC(=O)C3CCN(S(=O)(=O)c4cccs4)CC3)sc2c1	-80*	9	11	8%	?
CSCCC(NC(=O)c1ccc(Cl)c([N+](=O)[O-])c1)C(=O)N1CCN(C/C=C/c2ccccc2)CC1 (stereo not drawn)	-97*	-42	nt	nt	nt
O=C(C1CCCO1)N1CCN(Cc2c(O)ccc3ccccc23)CC1 (stereo not drawn)	-95*	-14	3	105%	1%
C=CCNCCCCOc1ccc(OCc2ccccc2)cc1	?	nt	-1	9%	-26%
SMILES	KCNH2 3.1 inh	hERG WT inh	Menin MLL FP FL	CXXC DNA block	Menin MLL FP TR
Cc1ccc(C(=O)O/N=C\c2ccc(N3CCCCC3)c([N+](=O)[O-])c2)cc1	-77*	-14	1	3%	20%
Cc1cc(=O)[nH]c2cc(Cl)ccc12	0	-5	-1	8%	-23%
CCCCCCSc1ccc(-c2nc3ccc(C)cn3c2NCc2ccccc2)cc1	-16	10	nt	nt	nt
Cc1ccc(SC[C@H](Cc2ccccc2)N2CCN(CC(C)C)CCC2=O)cc1	nt	nt	1	-12%	nt
COc1ccc(C(OCCN2CCC[C@H](C(=O)O)C2)(c2ccc(OC)cc2)c2ccc(OC)cc2)cc1	nt	nt	1	nt	-7%
COc1ccc(N2CCN(CC(O)COc3ccc(F)cc3)CC2)cc1 (stereo not drawn)	-42	18	-17	-4%	20µM*
COCCCNS(=O)(=O)c1ccc2c3c(cccc13)C(=O)S2	-138*	-132*	2	1%	1%
Cc1nc2c(sc(=S)n2Cc2ccco2)c(=O)n1CC(=O)Nc1ccc(F)cc1	-87*	21	-1	38%	23%
CN(C)c1nc(Cl)nc(N(C#N)CCOc2ccccc2)n1	-83*	-2	-2	8%	12%
O=C(CCCSc1nc2ccccc2[nH]1)N1CCN(c2ccc([N+](=O)[O-])cc2)CC1	-116*	-105*	1	16%	nt
CC(C)NC(=O)Nc1ccc2c(c1)C(=O)N([C@H](C)CO)C[C@H](C)[C@@H](CN(C)C(=O)Nc1ccc3c(c1)OCO3)O2	8	1	nt	nt	nt
CC(=O)Nc1c(C(=O)Nc2ccc3c(c2)OCO3)oc2ccccc12	6	-72*	2	22%	15%
O=C(Nc1ccc(N2CCN(C(=O)c3ccccc3)CC2)c(Cl)c1)c1ccc(Br)o1	-102*	-12	2	-7%	2%
Cc1ccc(NC(=O)c2ccc(NCCN)c([N+](=O)[O-])c2)cc1	-3	9	2	?	13%
O=C(Cc1cccs1)Nc1cccc(C(=O)Nc2ccco2)c1	-70*	-11	1	-1%	14%
COCCNc1nc(SCC(=O)N2CCN(c3ccccc3OC)CC2)nc2ccccc12	-120*	2	0	-1%	-19%
COC(=O)c1ccc(C(=O)OC)c(NC(=O)CN(c2ccc3c(c2)OCO3)S(C)(=O)=O)c1	-132*	-9	0	-2%	nt
N#CCCn1c(=O)c(-c2ccc(F)cc2)nc2cnc(N3CCOCC3)nc21	nt	nt	?	nt	-15%
CCC(C)Sc1cc(-c2nc3ccccn3c2NC2CCCCC2)ccc1OC (stereo not drawn)	-149*	3	nt	nt	nt
O=C(Nc1c(F)cc(F)cc1Br)c1cc(S(=O)(=O)N2CCN(c3ccccn3)CC2)ccc1F	-10	-1	4	10%	4%
O=S1(=O)C2CC3C=CC2(O3)C(O)C(Cc2ccccc2)N1Cc1cccc(C(F)(F)F)c1 (stereo not drawn)	nt	nt	3	nt	?
CS(=O)(=O)N1CCC(C(=O)Nc2cccc(Cl)c2)CC1	-7	-3	3	1%	13%
COc1ccc(N2CCN(C(=O)c3cc(=O)c4cc(C)cc(C)c4o3)CC2)cc1	-6	4	-13	17%	11µM*
Cc1csc2c(N3CCN(C(=O)Nc4ccc(OC(F)(F)F)cc4)CC3)ncnc12	-92*	5	1	-5%	nt
CCC(C)Sc1cc(-c2nc3cc(C)ccn3c2NC2CCCCC2)ccc1OC (stereo not drawn)	-5	38	nt	nt	nt
CCCC[C@@H](CNC)NC[C@H](Cc1ccc(O)cc1)NCCc1ccc(OCC)cc1	-71*	-24	-3	20%	-19%
O=C1[C@H]2[C@H]3[C@H](O)[C@H](O)C/C(=N/OC[C@@H](O)COCc4ccco4)[C@H]3CC[C@@H]2C(=O)N1c1cccc(Oc2ccccc2)c1	nt	nt	-1[11.7 µM]	nt	-2%[11.7 µM]
